Experimental data published in the OligoGym collection.

molecular target: COPS6; assay: pooled miR-30 sensor sort-seq; sequence = guide strand; conditions: shRNA
Further: reference of the scale not given here.

Sequence | sensor-assay potency score (higher = more potent)
AATCTGTCTTGAACTTGTCTGT | -0.335
TTCCTTGTCAATGATAATCTTC | -0.166
TACTGCTGCATCCACCTCCATC | -1.31
TCTGTCTTGAACTTGTCTGTGC | 0.397
TCGTAGAGGACATTGAACTTGT | 0.432
TTAAACTGCTCCTCCTTGGTGT | 0.63
TTCAACTTCAGAAAGAGGGGGC | 0.785
TTGATCATAAAAATCTGTCTTG | 0.185
TTGTCTGTGCTGAGCACCGGGA | -0.77
TTGTCGGTCGTAGAGGACATTG | -1.74
TTGAACTTGTTCACAAACTGGT | 0.64
TTGTCAATGATAATCTTCTCTT | -0.44

molecular target: COPS7A; assay: as above; conditions: shRNA

Sequence | sensor-assay potency score (higher = more potent)
TTTACTTTAGCAGCCAGGGTGA | -0.299
TAGGAGCAGAAATTGCTCCTGG | -0.149
TTGGTTGGCACGGCTCACCTGC | -0.606
TTATTCTTCTGAGCCTCTGTTA | -0.522
TTCAGCTAAGTAGTCAGCGTAT | -0.555
TTAGTGGAGGAAGATTCCGGGC | -0.887
TGAACCTAGGATTATCAGCTGG | -0.856
TACACTTTACTTTAGCAGCCAG | -0.419
TAATACAATCTATATACCCTTC | -0.206
TAGTGTGACAGGATTCTAGGAT | 0.596
TCTAACATTGGGCATGTCCAGC | -1.04
